# Shown are actives, neighbours in structure and some others; about 8.2% of the full set was active somewhere.
# ELG1 DNA repair: ELG1-dependent DNA repair inhibition; HEK293T ELG1-luciferase reporter, luminescence, 16 h; DNA damage induced by 5-fluorouridine; Potency, µM (top dose mostly 46.1 µM), for the others: at the top dose activity change, negative = inhibition, usual class: inhibitors; 330,000 tested, 2.3% active; also: % is scaled to controls: 0 for no effect and ±100 for the full control effect; nearly all actives have a fitted effect of over 55% in size
#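 Quantitative HTS, concentration-response format. 2,000 cells/well co-treated with 5-fluorouridine and compound, 16 hr in 5% CO2 at 37 °C; ONE-Glo luminescence read after 30 min.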
# MCF10A rerep: inducers of DNA re-replication in MCF 10A breast cells; MCF 10A DNA re-replication, Hoechst nuclear intensity, 48 h; Potency, µM (highest dose often 46.1 µM), without a hit: top-dose activity, positive = re-replication, actives largely listed as activators; 350,000 tested, 2.9% active; also: % of control where 0% means no effect; nearly all actives have a fitted effect of over 50% in size
# KB-V1 MDR tox: KB-V1 MDR subline cytotoxicity; AID 1347076; KB-V1 MDR cells viability, CellTiter-Glo, 72 h; 400,000 tested, 3.4% active; Potency, µM (highest dose often 46.1 µM), most hits filed as cytotoxic; also: % is scaled to controls: 0 for no effect and ±100 for the full control effect; nearly all actives have a fitted effect of over 60% in size
#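 qHTS viability screen in drug-selected KB-V1 MDR cells: 72 h compound treatment at 37 degrees C, ATP luminescence end point.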
# KB-3-1 tox: kills parental KB-3-1 adenocarcinoma cells. KB-3-1 viability, CellTiter-Glo ATP luminescence, 72 h. Potency, µM (titrated, usually from 46.1 µM), actives largely listed as cytotoxic. 400,000 tested, 1.4% active; also: % is scaled to controls: 0 for no effect and ±100 for the full control effect; nearly all actives have a fitted effect of over 60% in size
#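 Using CellTiter-Glo luminescence, growth of non-resistant KB-3-1 adenocarcinoma cells is assessed 72 h after pin-tool compound addition at 37 °C. Normalized responses across the concentration series yield fitted curves.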
# SW480 rerep: inducers of DNA re-replication in SW480 colon cancer cells. SW480 DNA re-replication, Hoechst DNA content imaging, 48 h. Potency, µM (doses to about 46.1 µM), inactives show at the top dose re-replication activation, actives largely listed as activators. 340,000 tested, 1.8% active; also: % of control where 0% means no effect; nearly all actives have a fitted effect of over 55% in size
#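 SW480 cells exposed to compounds for 48 hr at 37 C, 5% CO2, then Hoechst-stained 40 min. Nuclear DNA content imaged by fluorescence scanning (405 nm excitation, 500-530 nm emission); re-replication scored as increased high-intensity nuclei.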
# An asterisk follows results filed as active; i = inactive; ? = inconclusive; . = no result given; [ ] = dose if it differs, or a comment. Calls follow the shape of the dose curve; as a rule, active = well fitted curve in the direction sought with a large enough effect; inconclusive = small, poorly fitted or top-dose-only effect, or another doubt; inactive = no such curve, though single readings can be large; an effect the other way counts as inactive or inconclusive. Potency is read from the fitted curve at half-maximal effect.
SMILES,ELG1 DNA repair,MCF10A rerep,KB-V1 MDR tox,KB-3-1 tox,SW480 rerep
CCCCn1c(SCC(=O)NCc2ccccc2)nc2ccc(N3CCOCC3)cc2c1=O,?,21%,?,i,2%
CC(=O)c1nnn(-c2cccc([N+](=O)[O-])c2)c1C,16%,18%,i,i,-9%
COc1ccc(/C=N\NC(=O)c2ccccc2)cc1COc1ccc(F)cc1,?,25%,i,i,?
CC(=O)c1ccc(NC(=O)COc2ccccc2-c2nc(C(C)C)no2)cc1,.,.,i,i,.
COc1ccc(N=c2oc3cc(O)ccc3cc2C(=O)Nc2ccccn2)cc1OC,4.1µM*,-33%,?,?,-46%
CCOC(=O)COc1ccc(Br)cc1/C=C\c1[nH]c(=O)[nH]c(=O)c1[N+](=O)[O-],-2%,8.2µM*,i,i,?
CCN(C(=O)c1coc(=O)c(Br)c1)c1ccc2c(c1)OCO2,26%,13µM*,i,i,?
CC(C)(C)[C@@H]1COC(=O)[C@H](Cc2ccc(F)cc2)C/C=C\C[C@H](CC(=O)N(CCO)Cc2ccccc2)C(=O)N1,21µM*,1%,i,i,12%
CCOc1ccc(Nc2oc(-c3ccc(Cl)cc3)nc2C#N)cc1,?,21µM*,?,?,?
c1ccc(CSc2nnc(-c3ccco3)o2)cc1,?,23%,i,i,12%
C/C(=N\NC(=O)c1ccccc1-n1cccc1)c1ccccn1,.,.,i,10µM*,.
CCN(CC)CC(=O)Nc1ccc(-c2nc3cc(NC(=O)CN(CC)CC)ccc3o2)cc1,?,-1%,18µM*,?,-3%
O=C(/C=C/c1cccc(Cl)c1)Nc1cccc([S+](=O)([O-])Nc2ccccc2F)c1,.,.,i,i,.
CCOC(=O)c1c(NC(=O)CSc2nnnn2C)sc(C)c1-c1ccc(C)cc1,11%,?,13µM*,?,17%
CCN(CC)CCOc1ccc(/C(=C(\Cl)c2ccccc2)c2ccccc2)cc1,-2%,5.2µM*,i,?,4%
C/C(=N\NC(=O)c1nnn(-c2nonc2N)c1CN1CCCCC1)c1ccccc1O,18µM*,13%,i,?,15µM*
COc1ccc(-c2cc(C3CCN(c4ccc(C(C)=O)cc4[N+](=O)[O-])CC3)[nH]n2)cc1,?,14%,15µM*,?,8%
Cc1noc(C)c1COc1ccc(C(=O)N2CCN(c3ccccc3O)CC2)cc1,?,-3%,i,i,-17%
COc1ccc(OC)c(N/C=C/C(=C(C#N)C#N)N(C)C)c1,-10%,10%,i,16µM*,0%
CCOC(=O)c1c(C)[nH]c(C)c1S(=O)(=O)NCC(=O)Nc1ccc(CC)cc1,.,.,i,i,.
C/C=C(/C)C(=O)O[C@@H]1c2c(ccc3ccc(=O)oc23)O[C@@H]1C(C)(C)OC(=O)/C(C)=C\C,?,?,6.5µM*,?,10%[9.22 µM]
CCOC(=O)c1c(C)oc2ccc(N(C(C)=O)S(=O)(=O)c3c(C)cc(C)cc3C)cc12,.,.,4.1µM*,23µM*,.
CCCCC(=O)Nc1nc2c(s1)COc1ccccc1-2,?,15%,i,i,-3%
CCN(CC)c1ccc(/C=N/NC(=S)NCc2ccc(OC)cc2)cc1,?,10µM*,i,i,?
Cc1cnc(NC(=O)c2cc3c(s2)CCCC3)s1,?,?,i,21µM*,0%
SMILES,ELG1 DNA repair,MCF10A rerep,KB-V1 MDR tox,KB-3-1 tox,SW480 rerep
CCOc1ccc(N(CC)C(=O)CCS(=O)(=O)c2cccc3nonc23)cc1,0%,1%,i,i,-13%
CCOc1ccc(NC(=O)CN2C(=O)COc3ccc(S(=O)(=O)NC4CCCC4)cc32)cc1,.,.,?,i,.
c1ccc2c(CSc3ncnc4nc[nH]c34)cccc2c1,?,-10%,?,?,1%
O=C(CN1CCOCC1)Nc1cccc(C(=O)Nc2cccc(C(F)(F)F)c2)c1,-16%,1%,i,i,-5%
CCOC(=O)c1cnc(-n2nc(C)cc2C)nc1Nc1cccc(C(=O)O)c1,?,3%,i,i,1%
CCOc1ccc2ccccc2c1C(=O)N1CCN(c2ccccc2)CC1,-28%,13µM*,4.1µM*,23µM*,?
CN(C)c1ccc(/C=N/NC(=O)C2COc3ccccc3O2)o1 (centres undefined),-8%,7%,i,i,6%
COc1ccccc1NC(=O)C1CCCN(c2nc(C)cc(C)n2)C1 (centres undefined),?,7%,?,i,-6%
COc1ccccc1NC(=O)CN(Cc1ccco1)C(=O)c1ccc(-n2nc(C)cc2C)cc1,23µM*,2%,2.1µM*,i,-12%
S=c1nc(NCCc2ccccc2Cl)c2ccccc2[nH]1,?,1%,?,?,0%
COC(=O)N1CCCCC1c1cc(C(=O)Nc2ccccc2Cl)no1 (centres undefined),.,.,i,i,.
COC(=O)c1ccc(/C=N/Nc2nc(C)c(C)s2)cc1,?,23µM*,i,i,?
CN1CCC(C)(C(=O)Nc2ccc3c(c2)OCCO3)C1 (centres undefined),.,.,i,i,.
CCN(CC(=O)Nc1c(F)cccc1F)C(=O)CCC(=O)c1ccc(F)cc1,21%,-1%,i,i,-5%
Cc1ccccc1-n1cnc2cc(NCc3cccs3)ccc21,1%,?,i,?,18µM*
O=C(CSCc1ccccc1)N/N=C/c1ccc(OCC(=O)N2CCCCC2)cc1,-20%,25%,21µM*,i,-12%
CSc1nc2cc(S(=O)(=O)N3CCCCC3)ccc2s1,-28%,7%,15µM*,?,10%
O=C(Cc1cccs1)Nc1nc(-c2ccc(F)c(F)c2)cs1,?,8%,?,?,2%
COc1cc(-c2nc3cnccn3c2NC(C)(C)CC(C)(C)C)ccc1O,-29%,2%,i,i,-3%

# Screening results: PubChem, National Center for Advancing Translational Sciences (NCATS)
